Of roughly 21,000 targets only a part is listed; those with the largest changes were picked by preference.
Compound: CC1Cc2ccccc2N1C(=O)C1CCCN(C1)C(=O)CCl (mixture of isomers) [TRIM25 ligand 11 (diastereomer mixture)]
Test: probe-labelled cysteine peptide fold change vs DMSO (competition) (log2 fold change); higher = less target engagement (more negative = stronger competition)
Details: THP-1, incubation time: 4 h
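Note: competitive chemoproteomic profiling in live THP-1 cells with an iodoacetamide desthiobiotin (IA-DTB) probe, comparing probe-labelled peptide intensities in compound-treated cells against DMSO-treated controls.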

Sequence of UniProt Q9H081 (Q9H081 whole entry): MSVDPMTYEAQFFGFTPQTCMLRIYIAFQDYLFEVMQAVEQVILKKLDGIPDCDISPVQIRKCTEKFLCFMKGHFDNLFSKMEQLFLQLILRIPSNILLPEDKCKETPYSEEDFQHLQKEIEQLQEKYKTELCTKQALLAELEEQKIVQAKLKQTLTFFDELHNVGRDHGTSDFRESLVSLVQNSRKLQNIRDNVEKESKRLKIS
Sequence of UniProt P43243 (P43243 whole entry, looked up): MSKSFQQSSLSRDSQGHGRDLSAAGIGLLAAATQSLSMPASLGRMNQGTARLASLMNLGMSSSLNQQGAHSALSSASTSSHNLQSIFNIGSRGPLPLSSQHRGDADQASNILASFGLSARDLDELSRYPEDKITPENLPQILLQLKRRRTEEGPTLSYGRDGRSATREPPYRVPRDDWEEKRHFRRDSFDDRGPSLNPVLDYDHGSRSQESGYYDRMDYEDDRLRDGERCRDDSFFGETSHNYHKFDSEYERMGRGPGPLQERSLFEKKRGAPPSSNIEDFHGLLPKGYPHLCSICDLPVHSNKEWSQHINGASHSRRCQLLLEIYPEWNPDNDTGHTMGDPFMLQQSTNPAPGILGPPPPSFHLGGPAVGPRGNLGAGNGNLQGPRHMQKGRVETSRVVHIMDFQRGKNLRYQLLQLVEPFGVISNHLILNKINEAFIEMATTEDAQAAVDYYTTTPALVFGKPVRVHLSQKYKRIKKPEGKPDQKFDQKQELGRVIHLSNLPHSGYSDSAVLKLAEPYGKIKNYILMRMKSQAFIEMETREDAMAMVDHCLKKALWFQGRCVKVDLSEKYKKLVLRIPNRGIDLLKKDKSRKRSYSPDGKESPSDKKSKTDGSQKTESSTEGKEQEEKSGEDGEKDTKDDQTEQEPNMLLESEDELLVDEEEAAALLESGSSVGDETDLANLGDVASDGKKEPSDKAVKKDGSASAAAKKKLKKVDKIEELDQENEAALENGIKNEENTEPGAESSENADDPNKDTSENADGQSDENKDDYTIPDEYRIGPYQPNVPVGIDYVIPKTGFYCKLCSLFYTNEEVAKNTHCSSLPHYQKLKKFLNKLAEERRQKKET
Sequence of UniProt Q4G0N4 (Q4G0N4 whole entry, looked up): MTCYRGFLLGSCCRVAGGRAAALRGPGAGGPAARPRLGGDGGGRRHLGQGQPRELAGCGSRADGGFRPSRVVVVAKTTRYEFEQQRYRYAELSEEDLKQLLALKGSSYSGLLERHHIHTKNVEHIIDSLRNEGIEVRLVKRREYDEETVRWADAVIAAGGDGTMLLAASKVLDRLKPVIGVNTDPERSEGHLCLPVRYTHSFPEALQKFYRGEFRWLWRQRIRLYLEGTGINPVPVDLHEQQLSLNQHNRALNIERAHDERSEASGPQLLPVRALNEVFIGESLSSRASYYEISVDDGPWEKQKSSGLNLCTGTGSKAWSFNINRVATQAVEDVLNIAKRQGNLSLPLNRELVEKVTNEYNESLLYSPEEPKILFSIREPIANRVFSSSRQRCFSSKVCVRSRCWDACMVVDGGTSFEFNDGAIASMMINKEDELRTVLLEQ
Sequence of UniProt Q13615 (Q13615 whole entry, looked up): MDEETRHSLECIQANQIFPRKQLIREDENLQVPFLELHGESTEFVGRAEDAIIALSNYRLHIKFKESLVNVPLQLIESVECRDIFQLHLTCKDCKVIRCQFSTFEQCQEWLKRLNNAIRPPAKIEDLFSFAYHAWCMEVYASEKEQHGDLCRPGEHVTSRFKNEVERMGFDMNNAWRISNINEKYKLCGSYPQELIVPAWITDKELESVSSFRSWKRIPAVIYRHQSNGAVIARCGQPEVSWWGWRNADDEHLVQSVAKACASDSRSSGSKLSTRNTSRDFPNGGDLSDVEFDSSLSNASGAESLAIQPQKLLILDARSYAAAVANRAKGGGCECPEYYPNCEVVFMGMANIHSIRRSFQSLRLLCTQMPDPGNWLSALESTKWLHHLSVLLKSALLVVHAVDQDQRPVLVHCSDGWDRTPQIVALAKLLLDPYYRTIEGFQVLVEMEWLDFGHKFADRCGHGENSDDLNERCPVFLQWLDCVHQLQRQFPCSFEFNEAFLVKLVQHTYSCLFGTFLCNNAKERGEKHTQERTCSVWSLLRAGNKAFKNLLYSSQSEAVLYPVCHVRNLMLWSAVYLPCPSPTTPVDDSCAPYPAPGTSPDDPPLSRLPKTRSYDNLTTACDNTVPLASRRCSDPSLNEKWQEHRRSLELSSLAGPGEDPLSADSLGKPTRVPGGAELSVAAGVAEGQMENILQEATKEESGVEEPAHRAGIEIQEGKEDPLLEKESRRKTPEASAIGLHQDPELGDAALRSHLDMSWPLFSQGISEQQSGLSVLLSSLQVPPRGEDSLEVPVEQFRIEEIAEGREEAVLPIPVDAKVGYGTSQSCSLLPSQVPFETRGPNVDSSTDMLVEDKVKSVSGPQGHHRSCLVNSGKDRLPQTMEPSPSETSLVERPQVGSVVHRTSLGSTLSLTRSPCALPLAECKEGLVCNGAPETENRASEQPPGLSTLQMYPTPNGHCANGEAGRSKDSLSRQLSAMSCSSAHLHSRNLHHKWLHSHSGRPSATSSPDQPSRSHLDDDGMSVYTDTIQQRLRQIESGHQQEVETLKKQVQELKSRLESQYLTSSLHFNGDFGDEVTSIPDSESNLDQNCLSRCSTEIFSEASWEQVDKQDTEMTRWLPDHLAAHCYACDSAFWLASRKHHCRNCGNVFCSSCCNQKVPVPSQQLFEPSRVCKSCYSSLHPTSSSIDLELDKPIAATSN
Sequence of UniProt O14880 (O14880 whole entry, looked up): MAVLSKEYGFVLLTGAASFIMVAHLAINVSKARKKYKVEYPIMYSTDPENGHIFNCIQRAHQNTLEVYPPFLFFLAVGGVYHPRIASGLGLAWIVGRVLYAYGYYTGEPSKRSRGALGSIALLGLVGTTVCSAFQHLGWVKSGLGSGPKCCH
Sequence of UniProt Q8N3F8 (Q8N3F8 whole entry, looked up): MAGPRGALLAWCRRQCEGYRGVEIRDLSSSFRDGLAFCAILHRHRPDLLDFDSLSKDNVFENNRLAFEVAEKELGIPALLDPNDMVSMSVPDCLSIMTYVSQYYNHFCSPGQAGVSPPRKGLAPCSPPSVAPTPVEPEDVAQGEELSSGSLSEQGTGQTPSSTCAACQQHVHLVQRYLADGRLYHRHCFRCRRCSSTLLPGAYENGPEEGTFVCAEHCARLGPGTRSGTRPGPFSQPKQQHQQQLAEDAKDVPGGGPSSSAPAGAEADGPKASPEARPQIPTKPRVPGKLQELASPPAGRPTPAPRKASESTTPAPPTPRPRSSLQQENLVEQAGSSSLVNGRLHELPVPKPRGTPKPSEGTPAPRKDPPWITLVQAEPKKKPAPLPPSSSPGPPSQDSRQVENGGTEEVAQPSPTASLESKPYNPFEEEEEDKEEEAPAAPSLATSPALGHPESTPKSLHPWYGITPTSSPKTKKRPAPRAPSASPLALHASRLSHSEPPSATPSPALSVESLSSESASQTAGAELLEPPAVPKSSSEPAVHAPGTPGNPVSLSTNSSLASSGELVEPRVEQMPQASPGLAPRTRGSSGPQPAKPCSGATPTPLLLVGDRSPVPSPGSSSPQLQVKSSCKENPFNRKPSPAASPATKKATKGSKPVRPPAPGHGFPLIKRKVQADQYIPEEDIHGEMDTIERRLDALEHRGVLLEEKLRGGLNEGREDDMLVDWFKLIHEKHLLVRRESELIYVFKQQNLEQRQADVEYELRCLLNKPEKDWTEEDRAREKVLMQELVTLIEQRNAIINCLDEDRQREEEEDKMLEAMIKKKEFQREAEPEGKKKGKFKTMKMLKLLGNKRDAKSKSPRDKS
Sequence of UniProt Q9BVC4 (Q9BVC4 whole entry, looked up): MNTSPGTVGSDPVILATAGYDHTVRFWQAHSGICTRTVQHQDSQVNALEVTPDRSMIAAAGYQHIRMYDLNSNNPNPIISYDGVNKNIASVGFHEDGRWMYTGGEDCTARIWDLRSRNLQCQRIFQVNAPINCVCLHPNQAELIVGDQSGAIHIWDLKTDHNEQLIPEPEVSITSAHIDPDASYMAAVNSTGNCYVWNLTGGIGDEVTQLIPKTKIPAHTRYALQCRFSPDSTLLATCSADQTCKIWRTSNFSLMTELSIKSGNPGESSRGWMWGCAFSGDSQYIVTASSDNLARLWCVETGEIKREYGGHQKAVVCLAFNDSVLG
Sequence of UniProt Q14CX7 (Q14CX7 whole entry, looked up): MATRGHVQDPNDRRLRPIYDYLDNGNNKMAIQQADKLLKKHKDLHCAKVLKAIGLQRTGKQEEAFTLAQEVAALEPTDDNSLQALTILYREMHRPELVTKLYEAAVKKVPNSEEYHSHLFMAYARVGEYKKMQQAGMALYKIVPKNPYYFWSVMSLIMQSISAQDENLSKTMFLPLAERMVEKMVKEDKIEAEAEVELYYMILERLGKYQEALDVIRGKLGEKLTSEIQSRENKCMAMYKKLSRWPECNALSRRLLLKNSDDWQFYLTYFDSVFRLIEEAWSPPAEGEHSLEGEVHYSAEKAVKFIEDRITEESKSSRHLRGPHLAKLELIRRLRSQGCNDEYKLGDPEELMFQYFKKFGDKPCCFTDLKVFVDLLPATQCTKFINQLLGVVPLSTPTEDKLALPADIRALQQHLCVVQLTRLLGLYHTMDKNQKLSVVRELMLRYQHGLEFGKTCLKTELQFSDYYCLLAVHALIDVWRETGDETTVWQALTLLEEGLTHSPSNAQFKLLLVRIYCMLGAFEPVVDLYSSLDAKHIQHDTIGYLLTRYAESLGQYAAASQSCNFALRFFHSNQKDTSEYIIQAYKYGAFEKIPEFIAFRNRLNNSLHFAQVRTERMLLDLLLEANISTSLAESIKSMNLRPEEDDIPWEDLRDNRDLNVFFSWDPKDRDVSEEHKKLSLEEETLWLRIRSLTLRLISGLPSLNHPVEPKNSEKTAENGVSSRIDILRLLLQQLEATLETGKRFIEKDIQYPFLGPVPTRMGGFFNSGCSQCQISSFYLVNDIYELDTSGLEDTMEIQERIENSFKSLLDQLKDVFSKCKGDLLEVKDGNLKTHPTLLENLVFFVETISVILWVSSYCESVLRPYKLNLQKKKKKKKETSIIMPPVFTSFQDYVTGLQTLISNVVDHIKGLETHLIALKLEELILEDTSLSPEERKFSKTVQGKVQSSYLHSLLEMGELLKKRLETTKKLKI

Target | probe-labelled cysteine peptide fold change (10 µM) | probe-labelled cysteine peptide fold change (50 µM)
NAA25_Q14CX7_339_SQGCNDEYK (UniProt Q14CX7) | 0.0881 | -0.0602
MTMR3_Q13615_81_ESLVNVPLQLIESVECR (UniProt Q13615) | 0.553 | -0.00809
MLST8_Q9BVC4_107_WMYTGGEDCTAR (UniProt Q9BVC4) | 0.0109 | -0.0842
MICALL1_Q8N3F8_194_CSSTLLPGAYENGPEEGTFVCAEHCAR (UniProt Q8N3F8) | 0.154 | -0.0569
MED7_O43513_223_DAALCVLIDEMNERP (UniProt O43513) | 0.0565 | -0.131
MKI67_P46013_773_EQPQLTSTCHIAISNSENLLGK (UniProt P46013) | 0.234 | -0.0412
NADK2_Q4G0N4_311_SSGLNLCTGTGSK (UniProt Q4G0N4) | -0.0288 | -0.0319
MIS12_Q9H081_133_YKTELCTK (UniProt Q9H081) | -0.0461 | 0.0357
MGST3_O14880_56_YKVEYPIMYSTDPENGHIFNCIQR (UniProt O14880) | 0.0746 | -0.113
MATR3_P43243_296_GYPHLCSICDLPVHSNK (UniProt P43243) | -0.0503 | 0.00253
NCAPD3_P42695_361_ILLQHICAK (UniProt P42695) | -0.145 | 0.173

Source: the supplement of paper PMC12067093, “Discovery and optimisation of a covalent ligand for TRIM25 and its application to targeted protein ubiquitination” (Chemical Science, 2025)
